test: Confirmation and Secondary Assay for Modulators of Hemoglobin Beta Chain Splicing at IVS2 705 locus (AID 930); conditions: HeLa EGFP-705 splicing reporter, GFP fluorescence, 48 h; series mostly up to 46.1 µM; activation: at the top concentration; active = well fitted activation curve with a large enough effect; inconclusive = small, poorly fitted or top-dose-only effect; inactive = flat fitted curve, though single readings scatter;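 note: HeLa cells stably expressing the EGFP-705 splicing reporter; % of control where 0% means no effect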
Method in brief: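 Assay measures total GFP intensity per well in HeLa EGFP-705 cells after 2 days with compound; mis-splicing normally truncates EGFP, so fluorescence indicates corrected splicing.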

activation, inactive:
CNC1C(O)C(O[C@H]2C(O)[C@@H](OC3OC(CN)=CCC3N)[C@H](N)C[C@@H]2N)OC[C@]1(C)O (some centres not stated) 0.364%
COC1=CC(=O)C=C(OC)C1=O 2.54%
COc1ccc(-c2coc3cc(OC)cc(OC)c3c2=O)cc1 -0.196% [at 38.3 µM]
CC1CC2C(C(O)C[C@]3(C)C2CC[C@]3(O)C(=O)CO)[C@]2(C)C=CC(=O)C=C12 (some centres not stated) -0.711%
C[C@]12CCC(=O)C=C1CCC1C2C(O)C[C@]2(C)C1CC[C@]2(O)C(=O)COC(=O)CCC(=O)O (some centres not stated) 1.54%
COc1ccc2c3c1OC1CC(O)C=C[C@@]31CCN(C)C2 (some centres not stated) 0.415%
C=C1c2cccc(O)c2C(O)=C2C(=O)[C@]3(O)C(O)=C(C(N)=O)C(=O)C(N(C)C)C3C(O)C12 (some centres not stated) 1.47%
C=C1C(=O)OC2C1CC/C(C)=C/CCC1(C)OC21 (configuration not stated) -0.22% [at 38.3 µM]
COc1cc(OC)c2c(=O)c(-c3ccccc3)c(C)oc2c1OC 0.744% [at 38.3 µM]
NC(N)=Nc1nc(CSCC/C(N)=N\S(N)(=O)=O)cs1 0.979%
CS(C)(=O)=O 1.04%
CC1CC[C@@]23CCC4(C)[C@@]5(C)CCC6C(C)(C)C(=O)CC[C@@]6(C)C5C=C[C@@]4(OC2=O)C3C1C (some centres not stated) 1.42% [at 38.3 µM]
CNCC(O)c1cccc(O)c1 (configuration not stated) -1.72%
O=C(O)/C=C/C=C/c1ccccc1 1.32% [at 38.3 µM]
NC(=O)c1ccc[n+]([C@@H]2OC(COP(=O)([O-])OP(=O)(O)OCC3OC(n4cnc5c(N)ncnc54)C(O)C3O)C(O)C2O)c1 (some centres not stated) 1.73%
Cc1cc(=O)oc2cc(O)c(O)cc12 1.5% [at 38.3 µM]
NC1C(O)OC(CO)[C@@H](O)[C@@H]1O[C@H]1O[C@@H](C(=O)O)C(O)C(O)C1O (some centres not stated) -0.649% [at 38.3 µM]
COc1ccc(-c2c(O)c3c(OC)c4c(cc3oc2=O)OC(C)(C)CC4)cc1 -0.452% [at 38.3 µM]
Oc1ccc2c(c1)OCC1c3cc4c(cc3OC21)OCO4 (configuration not stated) 1.33%
O=c1c2cc(O)c(O)cc2oc2cc(O)c(C3OC(CO)C(O)C(O)C3O)c(O)c12 (configuration not stated) -0.645%
Cc1nnc(SCC2=C(C(=O)O)N3C(=O)C(NC(=O)Cn4cnnn4)[C@@H]3SC2)s1 (some centres not stated) 6.87%
COc1cc2c(cc1OC)C(=O)OC2 0.0172% [at 38.3 µM]
COc1cc(C2c3cc4c(cc3C(OC3OC5COC(C)O[C@@H]5C(O)C3O)C3COC(=O)C23)OCO4)cc(OC)c1O (some centres not stated) -0.637%
C=C1C(=O)C23C(O)C1CCC2[C@]12COC3(O)C(O)C1C(C)(C)CC[C@H]2O (some centres not stated) 2.59%
Cc1cc(O)cc(=O)o1 -2.49%
COc1ccc(-c2cc(=O)c3cc(OC)ccc3o2)cc1 1.57% [at 38.3 µM]
COC(=O)CC1[C@@]2(C)C[C@@]34OC5(C)OC6(CC[C@@]7(C)C(c8ccoc8)OC(=O)C(C(C)=O)C7[C@]6(O5)C(O)[C@@]3(O)C2O)[C@]14C (some centres not stated) 0.532% [at 38.3 µM]
